Sampled rows, rich in hits. Any-hit rate of the full collection: about 9.5%.
ALDH1A1 inh = inhibitors of human aldehyde dehydrogenase 1A1; P00352; Purified ALDH1A1, NADH fluorescence, propionaldehyde substrate; Potency, µM (doses to about 75.3 µM), for inactives: top-dose activity, negative = inhibition, actives largely listed as inhibitors; 7.3% of 220,000 active; AID 1030; active means well fitted inhibition curve with a large enough effect, not every such curve was filed as active; inconclusive means small, poorly fitted or top-dose-only effect, or another doubt; inactive means no such curve, though single readings can be large or run the other way;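 further: plate controls were no enzyme wells and a reference inhibitor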
Target sequence (P00352 whole entry, looked up): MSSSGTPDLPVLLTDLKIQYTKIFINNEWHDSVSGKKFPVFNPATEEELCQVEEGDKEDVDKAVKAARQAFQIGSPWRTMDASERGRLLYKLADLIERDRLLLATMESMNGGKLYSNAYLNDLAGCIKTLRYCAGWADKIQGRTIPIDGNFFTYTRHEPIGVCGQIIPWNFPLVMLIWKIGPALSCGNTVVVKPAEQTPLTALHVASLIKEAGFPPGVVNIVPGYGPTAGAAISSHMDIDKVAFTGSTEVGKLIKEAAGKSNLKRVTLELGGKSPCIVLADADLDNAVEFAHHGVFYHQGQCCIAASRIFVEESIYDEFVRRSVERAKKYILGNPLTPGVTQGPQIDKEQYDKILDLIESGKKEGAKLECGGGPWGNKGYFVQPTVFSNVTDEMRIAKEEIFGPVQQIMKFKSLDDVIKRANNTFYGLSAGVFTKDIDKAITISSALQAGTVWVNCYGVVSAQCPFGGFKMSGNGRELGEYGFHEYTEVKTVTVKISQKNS
HPGD block = HPGD (human) dehydrogenase inhibition; 4.3% of 150,000 active; P15428; purified HPGD, NADH fluorescence kinetic, PGE2 substrate; AID 894; Potency, µM, inactives show at the highest dose activity change, negative = inhibition, usual class: inhibitors; active means well fitted inhibition curve with a large enough effect, not every such curve was filed as active; inconclusive means small, poorly fitted or top-dose-only effect, or another doubt; inactive means no such curve, though single readings can be large or run the other way
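NADH formation kinetics: reaction with 30 uM PGE2 and 1 mM NAD+ (final), 20 nM enzyme, Tris-HCl pH 8 with Tween 20, after 15 min compound preincubation at room temperature. Fluorescence change, last versus first of five reads.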
Tau fluor counter = counter-screen for tau fibril formation inhibitors; tau K18 P301L Alexa594 fluorescence, heparin fibrillization; Potency, µM (titrated, usually from 57.7 µM), inactives show at the highest dose activity change, negative = decrease; 0.93% of 280,000 active; further: nearly all actives have a fitted effect of over 55% in size
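Human tau K18 P301L (15 uM unlabeled, 0.24 uM Alexa 594-labeled) in 100 mM sodium acetate pH 7 with 20 uM heparin, 6 hr at 37 C. ThT 30 uM added, 1 hr ambient; Alexa 594 FP and total fluorescence read at 555/632 nm.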
Tau fibril FP = inhibitors of human tau fibril formation. Potency, µM (highest dose often 57.7 µM), for the others: at the highest dose activity, negative = inhibition, hits mostly inhibitors. 0.39% of 280,000 active. K18 P301L tau heparin fibrillization, Alexa594 FP, 6 h; further: nearly all actives have a fitted effect of over 55% in size
Target sequence (P10636 561-689 P618L limits assumed): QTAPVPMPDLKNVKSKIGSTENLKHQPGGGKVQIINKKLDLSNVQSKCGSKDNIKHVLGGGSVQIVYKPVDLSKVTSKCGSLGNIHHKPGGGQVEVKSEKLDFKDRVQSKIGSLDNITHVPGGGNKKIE
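Compound effects on tau fibrillization are measured by Alexa 594 fluorescence polarization (ex 555, em 632 nm). K18 P301L tau is used at 15 uM with 0.24 uM labeled tracer, and 20 uM heparin induces aggregation over 6 hr at 37 C.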
Tau ThT inhib = inhibitors of human tau fibril formation, thioflavin T binding. recombinant tau K18 P301L (four-repeat tau fragment), heparin-induced fibrillization, ThT fluorescence. Potency, µM (titrated, usually from 57.4 µM), for inactives: top-dose activity, negative = inhibition, usual class: inhibitors. 2.1% of 270,000 active. AID 1460; further: nearly all actives have a fitted effect of over 55% in size
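Heparin-induced (20 uM) aggregation of recombinant human K18 P301L tau, 15 uM unlabeled with 0.24 uM labeled, pH 7 acetate buffer, 6 hr at 37 C with compound. Fibrils quantified by 30 uM ThT fluorescence after 1 hr ambient incubation.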
NPSR antagonist = blocks cAMP signaling of the human neuropeptide S receptor; Q6W5P4; CHO-NPSR cells, cAMP TR-FRET, antagonist mode; Potency, µM (titrated, usually from 38.3 µM), for inactives: top-dose activity change, negative = inhibition, most hits filed as inhibitors; 1% of 220,000 active; further: nearly all actives have a fitted effect of over 50% in size
An asterisk follows results filed as active; [ ] = another dose, or the depositor's remark. Unless noted, the call rests on the fitted dose curve; in most records, active means well fitted curve in the direction sought with a large enough effect; inconclusive means small, poorly fitted or top-dose-only effect, or another doubt; inactive means no such curve, though single readings can be large; an effect the other way counts as inactive or inconclusive. Unless noted, on the % scale 0 is the no-effect control and ±100 the full control effect; potency means the concentration at half of the fitted maximal effect.

For O=C(Nc1ccccc1N1CCCC1)c1cccc(-c2cc3ccccc3oc2=O)c1 the results were ALDH1A1 inh -1%, HPGD block -8%, Tau fluor counter inconclusive, Tau fibril FP 14%, Tau ThT inhib -10% and NPSR antagonist -17%.
COc1cc(-c2coc3cc(OC)c(OC)c(OC)c3c2=O)cc(OC)c1OC was read as ALDH1A1 inh 3%, HPGD block -5%, Tau fluor counter -2%, Tau fibril FP 1% and Tau ThT inhib -5%.
Screening O=C(Nc1ccccc1Cl)c1ccc(-n2cccn2)c([N+](=O)[O-])c1 returned ALDH1A1 inh 8.9µM*, Tau fluor counter 1%, Tau fibril FP -10%, Tau ThT inhib inconclusive and NPSR antagonist -4%.
For CC1Cc2ccccc2N1C(=O)CSc1nnnn1C (centres undefined) the results were ALDH1A1 inh -4%, HPGD block 3%, Tau fluor counter -5%, Tau fibril FP 4%, Tau ThT inhib -5% and NPSR antagonist 10%[46.1 µM].
COc1ccc(Nc2c3c(c(C#N)c4nc5ccccc5n24)CCC3)cc1 was read as ALDH1A1 inh inconclusive, HPGD block 1.3µM*, Tau fluor counter -1%, Tau fibril FP -2%, Tau ThT inhib 3% and NPSR antagonist -10%[46.1 µM].
`COC(=O)N1C2(C=CC1(C)C(=O)NCc1ccc(N(C)C)cc1)CCCCC2` (centres undefined) gave ALDH1A1 inh 25µM*, HPGD block -2%, Tau fluor counter -5%, Tau fibril FP 5% and Tau ThT inhib -2%.
`Cc1nn2c(CN(C(=O)CN3CCOCC3)c3ccccc3)nnc2c2ccccc12` gave ALDH1A1 inh 18µM*, HPGD block -3%, Tau fluor counter -4%, Tau fibril FP -3%, Tau ThT inhib -5% and NPSR antagonist 5%[46.1 µM].
For COc1ccccc1CNC(=O)CSc1ccsc1[N+](=O)[O-] the results were ALDH1A1 inh -7%, Tau fluor counter -24%, Tau fibril FP -7%, Tau ThT inhib inconclusive and NPSR antagonist -2%.
`CCCCNC(=O)c1nn(-c2ccc(C)cc2)c(=O)c2c1c1ccccc1n2C` gave Tau fluor counter -4%, Tau fibril FP -5% and Tau ThT inhib 0%.
`Cc1ccc(C(=S)N2CCN(Cc3ccccc3)CC2)s1` gave ALDH1A1 inh 14µM*, Tau fluor counter -19%, Tau fibril FP -6%, Tau ThT inhib inconclusive and NPSR antagonist -16%.
`COc1cc(/C=N/NC(=O)c2ccc(CSc3nc4ccccc4[nH]3)cc2)ccc1O` gave ALDH1A1 inh inconclusive, Tau fluor counter inconclusive, Tau fibril FP 2%, Tau ThT inhib inconclusive and NPSR antagonist -23%.
Screening N#CCCN(Cc1cccnc1)C(=S)NC(=O)c1ccco1 returned ALDH1A1 inh 11µM*, Tau fluor counter 2%, Tau fibril FP 0%, Tau ThT inhib 6% and NPSR antagonist 9%.
For CC1CCN(c2[nH]c(=S)c(C#N)c3c2CCCC3)CC1 the results were ALDH1A1 inh 10µM*, HPGD block 11µM*, Tau fluor counter -2%, Tau fibril FP -5%, Tau ThT inhib -20% and NPSR antagonist 14%[46.1 µM].
For S=c1[nH]nc(COc2ccc3c(c2)OCO3)n1-c1ccccc1 the results were ALDH1A1 inh 14µM*, HPGD block 25µM*, Tau fluor counter -5%, Tau fibril FP -2%, Tau ThT inhib -10% and NPSR antagonist -8%[46.1 µM].
`O=C(CSc1nnc(-c2ccc(Cl)cc2)n1Cc1ccco1)NCc1ccc2c(c1)OCO2` gave ALDH1A1 inh inconclusive, HPGD block -2%, Tau fluor counter -6%, Tau fibril FP 6%, Tau ThT inhib -10% and NPSR antagonist inconclusive.
Screening O=C1C2=CC[C@H]3C(=O)N(Cc4ccccc4)C(=O)[C@@H]3[C@@H]2[C@H](O)[C@@H]2O[C@H]12 returned ALDH1A1 inh -1%[13.5 µM], Tau fluor counter -18%[11.6 µM], Tau fibril FP inconclusive and Tau ThT inhib inconclusive.
For CO[C@H]1COC(=O)[C@@H](C)COC(=O)[C@@H](Cc2ccccc2)NC(=O)C/C=C\[C@H]1C the results were ALDH1A1 inh 4%[13.5 µM], Tau fluor counter -5%[11.6 µM], Tau fibril FP 0%[11.6 µM] and Tau ThT inhib -4%[11.5 µM].
Nn1c(SCC(=O)N2CCOCC2)nnc1C1CC1 was read as ALDH1A1 inh 9%, Tau fluor counter 0%, Tau fibril FP 2%, Tau ThT inhib 4% and NPSR antagonist 10%.
Screening CC(=NC1CCCC1)c1c(C)[nH]n(-c2nc3ccccc3s2)c1=O returned ALDH1A1 inh 14µM*, HPGD block -16%, Tau fluor counter -7%, Tau fibril FP 6%, Tau ThT inhib inconclusive and NPSR antagonist -9%[46.1 µM].
C=CCOC(=O)C(C(C)=O)C(NC(=O)OC)c1ccc(Cl)cc1 (centres undefined) was read as ALDH1A1 inh 11%[13.5 µM], Tau fluor counter -7%[11.6 µM], Tau fibril FP -3%[11.6 µM] and Tau ThT inhib -4%[11.5 µM].
Screening O=C(CSc1ncn[nH]1)OCN1C(=O)c2ccccc2C1=O returned ALDH1A1 inh 9%, Tau fluor counter 10%, Tau fibril FP 1%, Tau ThT inhib 2% and NPSR antagonist 0%[46.1 µM].
CCC(=O)N1c2ccccc2CC1C(=O)NCCc1cc(OC)c(OC)c(OC)c1 (centres undefined) was read as Tau fluor counter 0%, Tau fibril FP 3% and Tau ThT inhib -4%.
`Cc1c(NC(=O)C(C)N2C(=O)NC3(CCC(C)CC3)C2=O)c(=O)n(-c2ccccc2)n1C` (centres undefined) gave ALDH1A1 inh -7%, Tau fluor counter 1%, Tau fibril FP 3%, Tau ThT inhib 9% and NPSR antagonist 33%.
Screening NC(CSCC(=O)O)C(=O)O (centres undefined) returned ALDH1A1 inh 10%, HPGD block -9%, Tau fluor counter 0%, Tau fibril FP 1% and Tau ThT inhib -3%.
`CCCCc1nn2c(=O)cc(COC(=O)CNC(=O)COc3ccc(C)cc3)nc2s1` gave Tau fluor counter -3%, Tau fibril FP 1% and Tau ThT inhib -7%.
`COc1ccc(CC(=O)c2ccc(O)cc2O)cc1` gave ALDH1A1 inh inconclusive, HPGD block 25µM*, Tau fluor counter -27%, Tau fibril FP -10%, Tau ThT inhib -14% and NPSR antagonist -38%.
`O=C(NC(=S)Nc1ccc(C(=O)N2CCOCC2)cc1)c1ccc([N+](=O)[O-])cc1` gave ALDH1A1 inh 10µM*, HPGD block 0.71µM*, Tau fluor counter -1%, Tau fibril FP -2%, Tau ThT inhib -9% and NPSR antagonist -10%[46.1 µM].
O=C(CN1CCCCC1)Nc1cccc(Oc2ccccc2)c1 was read as ALDH1A1 inh 7%, HPGD block 28µM*, Tau fluor counter -10%, Tau fibril FP -9%, Tau ThT inhib 8% and NPSR antagonist 15%[46.1 µM].

Screens as filed in PubChem BioAssay.
